Measurements from PubChem BioAssay (NCI).
About 79,000 compounds went through this panel and 15% of them were active in at least one assay; those are over-represented in the sample as a whole. No stated cut-off is given here; in the data, active means growth inhibition above about 70%; inactive means the rest.

Key:
[1] = NCI Yeast Anticancer Drug Screen. Data for the rad50 strain (AID 155);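 further: 0% = growth of vehicle-only cultures of the same strain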; settings: S. cerevisiae rad50 strain growth inhibition; at 50.0 µM; active compounds read high
Summary of the method: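 Cells are treated with compound, grown, and their growth is then scored against vehicle-only cultures of the same repair-deficient yeast strain.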

[2] = NCI Yeast Anticancer Drug Screen. Data for the mec2-1 strain (AID 157); settings: S. cerevisiae mec2-1 strain, at 50.0 µM, active compounds read high
Summary of the method: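 Cells of the genetically defined mec2-1 yeast strain are incubated with test compound. Inhibition of growth is calculated against vehicle-treated controls.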

[3] = NCI Yeast Anticancer Drug Screen. Data for the sgs1 mgt1 strain (AID 161);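 further: 0% = growth of cultures given vehicle only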; settings: S. cerevisiae sgs1 mgt1 strain, at 50.0 µM, active compounds read high
Summary of the method: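 Test agents were incubated with a DNA-repair-mutant yeast strain. Growth was then read and compared against vehicle-treated controls.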

[4] = NCI Yeast Anticancer Drug Screen. Data for the cln2 rad14 strain (AID 165);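 further: 0% = growth equal to vehicle treated cultures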; settings: S. cerevisiae cln2 rad14 strain, at 50.0 µM, active compounds read high
Summary of the method: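 The screen exposed genetically defined yeast (cln2 rad14) to test compounds and scored growth inhibition relative to vehicle-treated controls.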

[5] = NCI Yeast Anticancer Drug Screen. Data for the bub3 strain (AID 167); settings: S. cerevisiae bub3 mutant strain, at 50.0 µM, active compounds read high
Summary of the method: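 Part of a panel of yeast mutants defective in DNA damage repair or cell cycle regulation. Each strain is grown with compound, and inhibition is calculated relative to solvent-treated cultures.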

[6] = NCI Yeast Anticancer Drug Screen. Data for the mlh1 rad18 strain (AID 175); settings: S. cerevisiae mlh1 rad18 strain growth inhibition; at 50.0 µM; active compounds read high
Summary of the method: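 Compound-treated yeast growth, normalised to vehicle controls. Strain bears defined DNA repair mutations.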

Measured: growth inhibition

Cc1cccc(C)c1NC(=S)NC(=O)c1cccc(Cl)c1
inactive: [1] -13.6% | [2] -23% | [3] -2.9% | [4] -10.5% | [5] -20.4% | [6] -16.6%

O=NN(CCCl)C(=O)NC1CCC(O)CC1 (stereo unspecified)
inactive: [1] -16.9% | [2] -10.8% | [3] -24% | [4] 13.2% | [5] -4.2% | [6] -4.2%

Clc1ccc(-c2nnc(-c3ccccc3)o2)cc1Cl
inactive: [1] -8.4% | [2] -24.8% | [3] -0.4% | [4] 16% | [5] -18.9% | [6] -6.5%

c1ccc(CC2COC(c3cccs3)=N2)cc1 (stereo unspecified)
inactive: [1] 26.9% | [2] -13.2% | [3] 21.6% | [4] 18.1% | [5] 31.2% | [6] 9%

CN1C(=O)NC(C)(C)C1=O
inactive: [1] -1.5% | [2] 3.3% | [3] -1.75% | [4] -13.7% | [5] -8.45% | [6] -4.95%

CC(=O)OC1CCC2(C)C(=CC=C3C4CCC(=O)NC4(C)CCC32)C1 (stereo unspecified)
inactive: [1] 19.5% | [2] 0.25% | [3] 21.4% | [4] 11.1% | [5] -3.6% | [6] 2.35%

CCCCCCCCCCCCCCCCCCCl
inactive: [1] 4.9% | [2] 6.6% | [3] 0.05% | [4] -31.1% | [5] 5.7% | [6] 28.4%

CC(=O)CCC(=O)CC(=O)CCC(=O)Nc1cc(Cl)ccc1Cl
inactive: [1] 15.3% | [2] 24.2% | [3] 19.9% | [4] 31.2% | [5] 2.5% | [6] 6.2%

c1ccc(C(=NN(CCCCN(N=C(c2ccccc2)c2ccccc2)c2ccccc2)c2ccccc2)c2ccccc2)cc1
inactive: [1] 28.6% | [2] 21.4% | [3] -11.6% | [4] 6.4% | [5] 0.05% | [6] 19.9%

N#CCC(=O)N/N=C1\C(=O)N(c2ccc(Cl)cc2)C(=O)C(=O)C1c1nc2ccccc2o1 (stereo unspecified)
inactive: [1] 22.4% | [2] -11.8% | [3] 0.4% | [4] 16.5% | [5] 1.35% | [6] 8.45%

O=C1C(c2ccccc2)=C(c2ccccc2)C(c2ccc(Sc3ccc(C4=C(c5ccccc5)C(=O)C(c5ccccc5)=C4c4ccccc4)cc3)cc2)=C1c1ccccc1
inactive: [1] 12.9% | [2] 22.6% | [3] 30.6% | [4] 15.7% | [5] -1.2% | [6] 24.2%

Cc1ccc(S(=O)(=O)NNC(=O)c2cc(C(=O)NNS(=O)(=O)c3ccc(C)cc3)c(C)nc2C)cc1
inactive: [1] -1.95% | [2] 5.3% | [3] 6.9% | [4] 21.8% | [5] 8.3% | [6] -7.8%

Cc1cc(=O)[nH]c(Nc2nc3cc(C)c(C)cc3[nH]2)n1
inactive: [1] 9.6% | [2] -4.9% | [3] 2.05% | [4] 9.2% | [5] -8.2% | [6] -8.4%

CC(=O)/C=C\C(=O)NNS(=O)(=O)c1ccc(C)cc1
inactive: [1] 20.6% | [2] 12.7% | [3] -1.75% | [4] 9.35% | [5] 34.1% | [6] 46.7%

COC(=O)CC(C)N(c1ccc(OC)cc1)S(=O)(=O)c1ccc(C)cc1 (stereo unspecified)
inactive: [1] 18.4% | [2] 4.05% | [3] 14.3% | [4] -46% | [5] 17.6% | [6] 10.3%

ClCCCCCc1c2nc(c(CCCCCCl)c3ccc([nH]3)c(CCCCCCl)c3ccc([nH]3)c(CCCCCCl)c3nc1C=C3)C=C2
inactive: [1] -14.2% | [2] -19.1% | [3] -20.6% | [4] 3.75% | [5] 4.9% | [6] -47.4%

Cc1ccc(N=Nc2ccc(O)c(CN(C)C)c2)cc1
inactive: [1] -14.6% | [2] -9.15% | [3] -24.4% | [4] -39.8% | [5] 18% | [6] -17.1%

Cc1cc(O)c(C)c(C)c1C
inactive: [1] -1.05% | [2] -6.55% | [3] 4.5% | [4] 2.1% | [5] -9.85% | [6] 12.1%

CCOC(=O)c1cc(-c2ccccc2)nc2nc(N)ccc12
inactive: [1] 15.2% | [2] -3.15% | [3] 5.65% | [4] 9.05% | [5] 13.2% | [6] 15.2%

O=C(O)C(CCC1CCC=CCC1)C(=O)O
inactive: [1] -13.8% | [2] -6.7% | [3] -9.25% | [4] -2.45% | [5] 5.6% | [6] -7.05%

Cc1cccc(Cl)c1NC(=O)COc1ccc(Cl)cc1
inactive: [1] 5.75% | [2] 5.75% | [3] 38.2% | [4] 1.65% | [5] 30.9% | [6] 26.2%

CCOC(=O)CC/C(C)=N/NC(=O)c1ccc[n+](C)c1
inactive: [1] -11.8% | [2] -3.65% | [3] -1.95% | [4] -29% | [5] -3.05% | [6] 2.65%

N/N=C(\N)SCc1ccc(N=C=S)cc1
inactive: [1] -4.8% | [2] 6.85% | [3] 17.4% | [4] 18.9% | [5] 16.5% | [6] 15.5%

Nc1nc2c(c(=O)[nH]1)NC(CCNc1ccc(C(=O)NC(CCC(=O)O)C(=O)O)cc1)CN2 (stereo unspecified)
inactive: [1] 14% | [2] 14.9% | [3] 25.6% | [4] 19.6% | [5] 7.65% | [6] 16.1%

O=Cc1cc2c(cc1-c1c(C=O)ccc3c1OCO3)OCO2
inactive: [1] 58.2% | [2] 27.2% | [3] 46.9% | [4] 18.6% | [5] 30.9% | [6] 26.6%

Fc1cc(Cl)c(F)cc1Cl
inactive: [1] -18% | [2] -17.8% | [3] -18.2% | [4] -27.3% | [5] -12.4% | [6] -27.4%

Nc1nc(N)c(N=O)c(N)n1
inactive: [1] -10.9% | [2] -8.85% | [3] 0.6% | [4] 21% | [5] 3.5% | [6] 15.2%

CCCCC(C(=O)O)C1CCCCC1 (stereo unspecified)
inactive: [1] -12.3% | [2] 17.4% | [3] 23.4% | [4] -11.9% | [5] -12.2% | [6] -1%

C/C=C/c1nc2c(c(=O)n(C)c(=O)n2C)n1C
inactive: [1] -8.05% | [2] -8.2% | [3] -6% | [4] -28.8% | [5] 0.95% | [6] 7%

O=C(NC(=O)C(F)(F)C(F)(F)F)Nc1cc(F)ccc1F
inactive: [1] 5.15% | [2] -2.05% | [3] 1.45% | [4] -38.8% | [5] -6.55% | [6] -29%

CCOC(=O)N/N=C(\CC)NO
inactive: [1] 2.45% | [2] 1.35% | [3] -7.7% | [4] -7% | [5] 12.8% | [6] 5.7%

C=C1C2CC[C@@]3(CC[C@@H]4[C@@]5(C)CCC[C@@]4(CN4CCO[C@H]45)[C@@H]3C2)[C@@H]1O
inactive: [1] -2.4% | [2] -5.9% | [3] 11.1% | [4] 25.9% | [5] 11.2% | [6] -5.5%

Cc1ccc(C(CCl)c2ccc(C)cc2)cc1
inactive: [1] -18.1% | [2] -1.45% | [3] -0.35% | [4] -36.5% | [5] -21.5% | [6] -2.95%

Cc1c(-c2nc(N)nc(C3CC3)c2C)nc(N)nc1C1CC1
inactive: [1] 4.55% | [2] -9.1% | [3] -12.7% | [4] -11.7% | [5] -26.8% | [6] -7.35%

Cc1c(C(=O)O)c2ccccc2[nH]c1=O
inactive: [1] -2.85% | [2] -1.25% | [3] 2.85% | [4] -40% | [5] -13.2% | [6] 2.5%

CN(C)CCNc1ccc2ncn3c4ccccc4c(=O)c1c23
inactive: [1] 13.4% | [2] -0.35% | [3] -4.95% | [4] 27.1% | [5] -0.1% | [6] 46.5%

CCS(=O)(=O)/C=C/c1ccco1
inactive: [1] 28.3% | [2] -18.6% | [3] 5.45% | [4] -36.9% | [5] 19.6% | [6] -14.9%

CN(C)c1ccc(C(=C2C=CC(=[N+](C)C)C=C2)c2c(O)c(S(=O)(=O)[O-])cc3cc(S(=O)(=O)O)ccc23)cc1
inactive: [1] 1.4% | [2] -21.5% | [3] -41.5% | [4] 15.1% | [5] -14.6% | [6] 27.1%

CNC(=O)Nc1ccc(OC)cc1OC
inactive: [1] 3% | [2] -6.2% | [3] -8.35% | [4] -66.5% | [5] 3.2% | [6] -18.6%

C1=C(c2ccccc2)Cc2ccccc21
inactive: [1] 13.4% | [2] 24.4% | [3] 19.9% | [4] -14.8% | [5] 15.4% | [6] 23.9%

O=C1C[C@@H]2CCCC[C@@H]2C12SCCS2
inactive: [1] -10.9% | [2] -18.6% | [3] -6.95% | [4] 13.8% | [5] -9.45% | [6] -5.25%
